In PubChem BioAssay (NCI):
Where “and” joins values, the source holds several entries; their conditions need not be identical. Equal entries are not always repeated. This is part of a sample that, as a whole, favours compounds with a hit. Of some 83,000 tested, about 20% had one in any assay.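 In brief: 96-well plates, 48 h treatment, single concentration, percent growth endpoint.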 Calls of active or inactive are those of the source. Rule for the calls: active = growth percent below 10; inactive = the rest.

These compounds were tested on MDA-MB-468 breast (assay: NCI-60 one-dose screen, 48 h (100 = growth as untreated, 0 = no growth, -100 = all killed)). Settings: 10 µM unless noted.

SMILES	growth
O=C(Nc1ccc(-n2cc(-c3ccncc3)c(-c3ccc(O)c(Cl)c3)n2)cc1)Nc1cc(C(F)(F)F)cc(C(F)(F)F)c1	37.1% (inactive)
CC(C)(C)Nc1c(-c2c3ccccc3cc3ccccc23)nc2ccccn12	68.4% (inactive)
O=c1[nH]c(=O)n(C2CC(O)C(CO)O2)cc1CO (stereo not given)	101% (inactive)
COc1nc2c(cc1S(=O)(=O)c1ccccc1)CCc1c-2cnn1-c1ccccc1Cl	40.4% (inactive)
COc1ccc2[nH]cc(C3(c4c[nH]c5ccc(OC)cc45)C(=O)Nc4ccc(F)cc43)c2c1	96.9% (inactive)
COc1ccc2sc3c(NCCCN(C)C)nc4ccccc4c3c(=O)c2c1	36.2% (inactive)
Cc1nn(-c2ccc(F)cc2)c2ncnc(Nc3ccc(NC(=O)Nc4ccc(Cl)c(C(F)(F)F)c4)cc3)c12	-2.58% (active)
O=C(O)C1C2CCC1C(O)C2 (stereo not given)	97.7% (inactive) and 110% (inactive)
CCOC(=O)C(C)(CSSCC(C)(NC(=O)c1ccc2ccccc2c1)C(=O)OCC)NC(=O)c1ccc2ccccc2c1 (stereo not given)	109% (inactive)
O=c1oc2c(cc1-c1ccccc1)c(=O)[nH]c1ccccc12	105% (inactive)
C=C1C(=O)O[C@H]2[C@H]1CC/C(COC(=O)c1ccc(Cl)nc1)=C\CC[C@@]1(C)O[C@@H]21	-25.1% (active)
CCCCNC(=O)CC1=C(C)/C(=C/c2[nH]c(-c3ccc[nH]3)cc2OC)N=C1C	37.9% (inactive)
CC1=C/C(=C(\c2ccc(N(C)C)cc2)c2ccc([N+](C)(C)C)cc2)C=CC1=[N+](C)C	70.6% (inactive)
C/C(=N/NC(N)=O)c1ccco1	110% (inactive)
CC(=O)Nc1cscc1NC(C)=O	95.1% (inactive)
COc1cccc(/C=N/NC(=O)c2ccccc2N2CCCC2)c1O	0.775% (active)
COc1ccc(S(=O)(=O)Nc2cc(/C=C\c3cc(OC)c(OC)c(OC)c3)ccc2OC)cc1	7.65% (active)
CC(C)Cc1ccc(C(C)C(=O)NCc2c[nH]c3ccc(Cl)cc23)cc1 (stereo not given)	80.7% (inactive)
COc1cc(OC)c2c(c1Cl)O[C@]1(C2=O)C(OCc2ccccc2)=CC(=O)C[C@H]1C	-4.52% (active)
O=C1C(Cl)C(c2ccccc2Cl)N1n1cnnc1 (stereo not given)	106% (inactive)
CCc1ccc(CNCC(O)c2ccccc2)cc1 (stereo not given)	-1.1% (active)
Cc1nc(-c2ccc(Cl)cc2)ccc1NC(=O)Nc1cccc(C(F)(F)F)c1	98.5% (inactive)
Clc1ccc(-c2nc(-c3cccs3)no2)c(Cl)c1	8.37% (active)
COc1ccc(/C=N/NC(=O)Cn2c(Cc3cccc4ccccc34)nc3ccccc32)cc1	92.4% (inactive)
COc1ccc(-c2cc(-c3cc(OC)c(OC)c(OC)c3)c(C#N)c(=O)n2CCCCC(=O)O)cc1	109% (inactive)
